Compound activity from PubChem.
TEAD-YAP block = TEAD-YAP interaction inhibition, primary screen, TEAD-YAP interaction inhibitor project, luminescence, HEK-TIYL cells. TEAD-Gal4/YAP UAS-luciferase luminescence. inhibition, % at 9.12 µM. hit rate 1.4% among 640,000. AID 1259422, 2018; in the data active = inhibition above about 32%
FBW7 act = FBW7 E3 ligase activators, primary screen, biochemical, AlphaScreen, human; AlphaScreen FBW7–phospho-cyclin E peptide binding, activator screen; F-box/WD repeat-containing protein 7 (Homo sapiens), Q969H0; hit rate 0.13% among 650,000; normalized activity (activation), % at 26.1 µM; in the data active = normalized activity above about 1.9%;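 also: purified mutant Fbw7 with reduced substrate affinity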
MITF inh = MITF inhibitors, primary screen, biochemical, AlphaScreen, human. hit rate 0.91% among 650,000. inhibition, % at 2.6 µM. AlphaScreen MITF homodimerization, bead proximity signal; in the data active = inhibition above about 50%
GPR151 activ = activators of human GPR151, primary screen, cell-based, PathHunter beta-arrestin, luminescence | G-protein coupled receptor 151 (Homo sapiens), Q8TDV0 | PathHunter beta-arrestin GPR151 cells | activation, % at 11.2 µM | hit rate 1% among 650,000; in the data active = activation above about 4.9%
Target sequence (Q8TDV0 whole entry, looked up): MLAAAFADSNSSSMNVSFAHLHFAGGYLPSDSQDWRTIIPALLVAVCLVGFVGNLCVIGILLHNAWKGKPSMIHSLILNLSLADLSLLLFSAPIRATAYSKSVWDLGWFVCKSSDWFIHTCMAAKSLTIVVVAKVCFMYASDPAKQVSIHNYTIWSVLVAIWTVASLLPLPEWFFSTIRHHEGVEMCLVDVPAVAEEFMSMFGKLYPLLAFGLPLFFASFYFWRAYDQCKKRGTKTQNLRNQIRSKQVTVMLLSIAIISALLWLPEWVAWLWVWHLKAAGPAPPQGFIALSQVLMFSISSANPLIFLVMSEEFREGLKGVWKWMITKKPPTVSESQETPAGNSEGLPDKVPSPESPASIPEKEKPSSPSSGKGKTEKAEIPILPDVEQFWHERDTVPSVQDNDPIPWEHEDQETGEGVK
A number is an active result; ! = not active in a repeat. Sampled rows, rich in hits. Any-hit rate of the full collection: about 3.5%.

Results for CC1=C(C(=O)Nc2ccc(C)cn2)C(c2ccc(C)cc2)C2=C(CC(C)(C)CC2=O)N1 (configuration not stated) ?
TEAD-YAP block: inactive; FBW7 act: inactive; MITF inh: inactive; GPR151 activ: inactive

Results for COc1ccc(S(=O)(=O)N2CCN(c3cc(-n4cccn4)ncn3)CC2)cc1C ?
TEAD-YAP block: 33.1; FBW7 act: inactive; MITF inh: inactive; GPR151 activ: inactive

How did CCNC(=O)c1cc2c(=O)n3cccc(C)c3nc2n(Cc2ccco2)c1=N do in these assays?
TEAD-YAP block: 58; FBW7 act: inactive; MITF inh: inactive; GPR151 activ: inactive

Results for CCOc1cc(C2Nc3ccc(C(=O)c4ccccc4)cc3NC3=C2C(=O)CC(C)(C)C3)ccc1O (configuration not stated) ?
TEAD-YAP block: 45; FBW7 act: inactive; MITF inh: inactive; GPR151 activ: inactive

Results for Cc1ccc(-c2nnc(N3CCOCC3)c3ccccc23)cc1S(=O)(=O)N1CCOCC1 ?
TEAD-YAP block: inactive; FBW7 act: inactive; MITF inh: inactive; GPR151 activ: inactive

How did O=C1CCCN1c1ccc(S(=O)(=O)Oc2ccc(Cl)cc2Cl)cc1 do in these assays?
TEAD-YAP block: 61; FBW7 act: inactive; MITF inh: inactive; GPR151 activ: inactive

Results for CCOc1ccc2nc(SCc3cccc(-c4ccccc4)c3C)sc2c1 ?
TEAD-YAP block: inactive; FBW7 act: inactive; MITF inh: inactive; GPR151 activ: inactive

Results for O=C(CSc1nncn1-n1cccc1)Nc1cccc(Cl)c1 ?
TEAD-YAP block: inactive; FBW7 act: inactive; MITF inh: inactive; GPR151 activ: inactive

How did O=C(OCCOc1cccc(Br)c1)c1ccc[n+]([O-])c1 do in these assays?
TEAD-YAP block: inactive; FBW7 act: inactive; MITF inh: inactive; GPR151 activ: inactive

Results for Clc1ccccc1-c1cnn2c(NCCc3cccnc3)ccnc12 ?
TEAD-YAP block: 65.3; FBW7 act: inactive; MITF inh: inactive; GPR151 activ: inactive

How did CC1Oc2ccccc2N(CC(=O)N(C(C)C)C(C)C)C1=O (configuration not stated) do in these assays?
TEAD-YAP block: 51; FBW7 act: inactive; MITF inh: inactive; GPR151 activ: inactive

Results for c1ccc(CN2CCC(Nc3nc(NC4CC4)c4ncn(-c5ccsc5)c4n3)CC2)cc1 ?
TEAD-YAP block: 36.0; FBW7 act: inactive; MITF inh: inactive; GPR151 activ: inactive

How did CC(C(=O)Nc1ccncc1)c1ccc([N+](=O)[O-])cc1 (configuration not stated) do in these assays?
TEAD-YAP block: 33; FBW7 act: inactive; MITF inh: inactive; GPR151 activ: inactive

How did CC1=C(C(=O)Nc2ccc(C)cn2)C(c2cccs2)C2=C(CC(C)(C)CC2=O)N1 (configuration not stated) do in these assays?
TEAD-YAP block: 57.7; FBW7 act: inactive; MITF inh: inactive; GPR151 activ: inactive

How did Cn1nc(NC(=O)c2ccc(F)cc2F)c2c1NC(=O)CC2c1ccco1 (configuration not stated) do in these assays?
TEAD-YAP block: inactive; FBW7 act: inactive; MITF inh: inactive; GPR151 activ: inactive

Results for CN1CCN(CCCOc2ccc(Cc3ccccc3)cc2)CC1 ?
TEAD-YAP block: inactive; FBW7 act: inactive; MITF inh: inactive; GPR151 activ: inactive

How did c1cc(-c2ccc3cnc(Nc4ccc(-n5cnc(N6CCOCC6)n5)cc4)nc3c2)[nH]n1 do in these assays?
TEAD-YAP block: inactive; FBW7 act: 13; MITF inh: inactive; GPR151 activ: inactive

What do the screens show for `CC(C)n1cnc2c(NCc3nc4ccccc4[nH]3)nc(Nc3ccncc3)nc21`?
TEAD-YAP block: 89.6; FBW7 act: inactive; MITF inh: inactive; GPR151 activ: inactive

Results for Cn1cnc([N+](=O)[O-])c1Sc1nc2ccccc2[nH]1 ?
TEAD-YAP block: 56.2; FBW7 act: inactive; MITF inh: inactive; GPR151 activ: inactive

Results for C/C(=N\NC(=O)C1COc2ccccc2O1)c1ccccc1 (configuration not stated) ?
TEAD-YAP block: inactive; FBW7 act: inactive; MITF inh: inactive; GPR151 activ: inactive

How did N[C@H](Cc1cccc(F)c1)c1nc2ncc(-c3ccncc3)cc2[nH]1 do in these assays?
TEAD-YAP block: 48; FBW7 act: inactive; MITF inh: inactive; GPR151 activ: inactive

How did COCc1nnn(-c2nonc2N)c1C(=O)NNC(=O)C1CC1 do in these assays?
TEAD-YAP block: inactive; FBW7 act: inactive; MITF inh: inactive; GPR151 activ: inactive

How did COc1ccc(/C=N\Nc2nc3ccccc3o2)cc1O do in these assays?
TEAD-YAP block: inactive; FBW7 act: inactive; MITF inh: inactive; GPR151 activ: inactive

How did CCCCN1C(=O)c2cccc3c(N)ccc(c23)C1=O do in these assays?
TEAD-YAP block: inactive; FBW7 act: inactive; MITF inh: inactive; GPR151 activ: inactive

How did C[C@@H](c1ccccc1)N1C(=O)[C@H]2[C@H]3[C@H](O)[C@H](O)C/C(=N\OCc4ccccc4)[C@@H]3CC[C@H]2C1=O do in these assays?
FBW7 act: inactive; MITF inh: inactive; GPR151 activ: inactive
